Hit rate of the full screen: of about 310,000 compounds, about 1,200 (0.39%) were called active. The rule behind the calls is not given here. These entries were drawn from the full list. Potency and affinity values are given separately.
The compounds below were run against Large T antigen (Simian virus 40) (UniProt P03070) (assay: SV40 large T antigen inhibitors, biochemical (AID 1903)). Conditions: SV40 large T antigen ATPase/helicase inhibition assay; at 20 µM; active compounds read high.
Large T antigen (Simian virus 40), sequence (P03070 whole entry, looked up): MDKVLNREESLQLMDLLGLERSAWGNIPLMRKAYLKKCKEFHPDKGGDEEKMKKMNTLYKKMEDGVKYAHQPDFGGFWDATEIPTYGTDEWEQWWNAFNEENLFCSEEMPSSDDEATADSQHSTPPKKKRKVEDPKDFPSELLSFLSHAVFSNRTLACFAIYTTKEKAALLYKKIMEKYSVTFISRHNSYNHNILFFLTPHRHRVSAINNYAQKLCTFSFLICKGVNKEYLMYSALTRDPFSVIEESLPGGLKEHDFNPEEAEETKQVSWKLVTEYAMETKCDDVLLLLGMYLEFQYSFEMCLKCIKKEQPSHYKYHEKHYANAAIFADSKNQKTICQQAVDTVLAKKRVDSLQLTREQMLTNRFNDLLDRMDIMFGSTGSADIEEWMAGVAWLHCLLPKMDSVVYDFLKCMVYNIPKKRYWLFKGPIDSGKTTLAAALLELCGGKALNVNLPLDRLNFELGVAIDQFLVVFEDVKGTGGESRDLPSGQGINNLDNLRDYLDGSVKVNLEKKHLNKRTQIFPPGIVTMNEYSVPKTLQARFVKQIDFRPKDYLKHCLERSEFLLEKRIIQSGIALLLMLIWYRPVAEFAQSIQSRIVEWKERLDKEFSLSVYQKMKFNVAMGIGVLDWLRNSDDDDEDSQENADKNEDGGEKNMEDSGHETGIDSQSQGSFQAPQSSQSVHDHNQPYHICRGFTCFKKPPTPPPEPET

inhibition, inactive:
CCN(CC)CCn1c2c(c(SCC(=O)Nc3ccc4c(c3)OCO4)nc1=O)CCC2 8.82%
O=C(O)C1=C[C@H](c2ccc3c(c2)OCO3)C[C@H](OCc2ccc(CO)cc2)O1 9.17%
COc1ccccc1-c1cc(C(F)(F)F)nc(S(=O)(=O)CCCC(=O)NCc2ccc(F)cc2)n1 23.6%
CCOc1ccc(C(=O)CCc2nc3ccccc3s2)cc1 17.3%
CCOC(=O)/C(C#N)=C/c1c(N2CCN(c3ccccc3)CC2)nc2c(C)cccn2c1=O 2.5%
COc1cc(Cl)c(C)cc1Nc1ncccn1 5.51%
CCCCCNC(=O)Cn1c(=O)c2c(ncn2CC(C)C)n(Cc2ccccc2)c1=O 9.03%
O=C(CSc1nnc(NC(=O)c2c(F)cccc2F)s1)NCc1ccccc1 9.61%
COCCn1c(=O)[nH]c2cc(C(=O)NCCN3CCN(c4ccccc4)CC3)ccc2c1=O 0.98%
CCc1ccc(C(=O)OCC(=O)Nc2cccc(S(=O)(=O)NC3=NCCCCC3)c2)cc1 23%
Nc1nc2cc(S(=O)(=O)NC3=NCCCCC3)ccc2s1 37.1%
O=S(=O)(Nc1nc2c(s1)CCCC2)c1ccc2ccccc2c1 21.8%
O=S(=O)(NC1=NCCCCC1)c1ccc2ccccc2c1 7.96%
CC1CC(=O)C2=C(C1)Nc1ccccc1N(C(=O)COc1ccccc1)C2c1ccco1 (centres undefined) 5.78%
CCN(CC)Cc1c(O)ccc2c(=O)c(Oc3ccccc3OC)c(C)oc12 13.5%
Cc1c(-c2ccc(F)cc2)[n+](=O)c(-c2ccc(F)cc2)c(C)n1[O-] 17.5%
CC(C)(C)c1ccc(C(=O)NNC(=S)NCc2ccco2)cc1 12.7%
Cc1ccc2nc(-c3ccccn3)c(Nc3ccccc3C)n2c1 16.6%
Cc1ccccc1Nc1c(-c2cccnc2)nc2ccccn12 11.7%
c1ccc(-c2nc3ccccn3c2NC2CCCC2)nc1 35%
Cc1ccc2nc(-c3ccncc3)c(NC3CCCC3)n2c1 11.4%
CCCCCCC(=O)Oc1cccc(N2C(=O)C3CCCCC3C2=O)c1 (centres undefined) 4.91%
CCOC(=O)N1CCN(S(=O)(=O)c2ccc(OCC(=O)OC)c(Cl)c2)CC1 -13.8%
N#C/C(=C\c1ccc2c(c1)OCO2)C(=O)NCc1ccco1 6.96%
CC(c1ccccc1)N1CCC(CNC(=S)Nc2cccc(Cl)c2)C1 (centres undefined) 16.7%
C[C@@H]1O[C@@H](OC[C@H]2O[C@@H](Oc3c(-c4ccc(O)c(O)c4)oc4cc(O)cc(O)c4c3=O)[C@H](O)[C@@H](O)[C@@H]2O)[C@H](O)[C@H](O)[C@H]1O 5.24%
O=c1c(O[C@@H]2O[C@H](CO)[C@H](O)[C@H](O)[C@H]2O)c(-c2ccc(O)c(O)c2)oc2cc(O)cc(O)c12 -2.68%
O=c1c(O[C@@H]2O[C@H](CO)[C@@H](O)[C@H](O)[C@H]2O)c(-c2ccc(O)c(O)c2)oc2cc(O)cc(O)c12 2.85%
C[C@@H]1O[C@@H](OC[C@H]2O[C@@H](Oc3c(-c4ccc(O)cc4)oc4cc(O)cc(O)c4c3=O)[C@H](O)[C@@H](O)[C@@H]2O)[C@H](O)[C@H](O)[C@H]1O 10%
O=c1c(OC2OC(CO)C(O)C(O)C2OC2OC(CO)C(O)C(O)C2OC2OC(CO)C(O)C(O)C2O)c(-c2ccc(O)c(O)c2)oc2cc(O)cc(O)c12 (centres undefined) 7.41%
CC1OC(OC2C(Oc3c(-c4ccc(O)cc4)oc4cc(O)cc(O)c4c3=O)OC(COC3O[C@@H](C)[C@H](O)[C@@H](O)C3O)C(O)C2O)C(O)C(O)C1O (some centres undefined) 3.2%
CC(=O)N/C(=C\c1ccc(F)cc1)C(=O)NC(C(=O)O)C(C)C (centres undefined) 0.16%
O=c1cc(O)nc(SCc2ccccc2)n1-c1ccc(Cl)cc1 7.14%
COc1ccc(NC(=O)CC2SC(=NCc3ccccc3OC)NC2=O)cc1 (centres undefined) 0.11%
COc1ccc(NC(=O)CSc2nnc(CC(=O)Nc3ccc(F)cc3)n2C)cc1 6.25%
O=C(COC(=O)C1CCCN1C(=O)C12CC3CC(CC(C3)C1)C2)c1ccc(Br)cc1 (centres undefined) 3.8%
Cc1occc1C(=O)N1CCCC(N2CCN(c3ccccc3F)CC2)C1 (centres undefined) 7.6%
O=C(NCC1CC1)[C@]1(C(F)(F)F)C[C@H](CCC2CCCCC2)CCCO1 2.31%
Fc1ccc(-c2nnc(CSc3nnc4ccccn34)o2)cc1 14.8%
O=C(O)C1OC(Oc2cc3oc(-c4ccccc4)cc(=O)c3c(O)c2O)C(O)C(O)C1O (centres undefined) 17.2%
O=c1cc(-c2ccc(O)cc2)oc2c(C3OCC(O)C(O)C3O)c(O)c(C3OC(CO)C(O)C(O)C3O)c(O)c12 (centres undefined) 45.1%
O=c1cc(-c2ccc(O)cc2)oc2cc(O[C@@H]3O[C@H](CO)[C@@H](O)[C@H](O)[C@H]3O[C@@H]3OC[C@](O)(CO)[C@H]3O)cc(O)c12 8.96%
COc1c(O)cc2c(c1O)C1OC(CO)C(O)C(O)C1OC2=O (centres undefined) 2.96%
O=c1c(-c2ccc(O)cc2)coc2c(C3O[C@H](CO)[C@@H](O)[C@H](O)[C@H]3O)c(O)ccc12 (some centres undefined) 24.2%
O=c1cc(-c2ccc(O)cc2)oc2c(C3O[C@H](CO)[C@@H](O)[C@H](O)[C@H]3O)c(O)cc(O)c12 (some centres undefined) 26%
CC(=O)Cc1cc(=O)c2c(C)cc(O)c(C3OC(CO)C(O)C(O)C3O)c2o1 (centres undefined) 5.68%
O=c1cc(-c2ccc(O)cc2)oc2c([C@@H]3O[C@H](CO)[C@@H](O)[C@H](O)[C@H]3O)c(O)c([C@@H]3O[C@H](CO)[C@@H](O)[C@H](O)[C@H]3O)c(O)c12 7.48%
CC(O)CNCCOc1ccccc1-c1ccccc1 (centres undefined) 8.76%
CCOC(=O)CN1C(=O)NC(C)(c2ccc(OC(F)F)cc2)C1=O (centres undefined) 11.6%

Source: PubChem BioAssay AID1903 (Southern Research Specialized Biocontainment Screening …, 2009)
